Screening results from PubChem.
In the library only some 2.8% were active in any assay of this set; here they are far more common.
Six1-Eya2 blk: Six1/Eya2 interaction inhibition. AlphaScreen GST-Six1/His-Eya2 binding, biochemical; hits give low values. activity change, % (concentration not given with the values). hit rate 0.56% among 360,000; in the data active = activity change below about -65%; inconclusive = mostly about -30% to -63%
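Six1/Eya2 binding was read as AlphaScreen signal after compounds were pinned into GST-Six1 plus His-tagged Eya2 (5X stock 250/500 nM) in pH 8.0 Tris/NaCl/TCEP buffer, beads added, then incubated 1 h, 37 C, dark.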
ATXN2 expr inh: inhibitors of ATXN2 expression; HEK-293 ATXN2-luciferase reporter, luminescence, 24 h; Potency, µM (top dose mostly 57 µM), hits mostly inhibitors; hit rate 0.72% among 360,000; AID 1745845; note: nearly all actives have a fitted effect of over 55% in size
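ATXN2-luciferase reporter cells (luciferase flanked by upstream and downstream ATXN2 gene portions) were treated 24 h at 37 °C with compounds at up to 57 uM. SteadyGlo luminescence gave expression; GF-AFC fluorescence gave viability.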
CtBP-E1A blk: inhibitors of CtBP/E1A interaction; hit rate 0.49% among 340,000; AID 651724; activity change, % (concentration not given with the values); AlphaScreen GST-E1A/His-CtBP binding, 1536-well; hits give low values; in the data active = activity change below about -65%; inconclusive = mostly about -30% to -63%
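Protein mix (5X: 125 nM each GST-E1A, His-CtBP) was incubated with pinned compound 2 h at 37 deg C in dark, in 50 mM Tris pH 8.0 buffer with 300 mM NaCl. Glutathione donor and nickel acceptor beads followed; AlphaScreen signal read after 1 h.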
TGFb SMAD3 inh: blocks TGF-b signaling. HepG2 CAGA-GFP TGF-b/SMAD3 reporter, GFP fluorescence, 18 h; TGF-beta stimulated, 500 pg/mL final. Potency, µM (highest dose often 46.1 µM), actives largely listed as inhibitors. hit rate 1.2% among 410,000; note: nearly all actives have a fitted effect of over 65% in size
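Per well, imaged GFP fluorescence of HEPG2 CAGA-GFP cells gives the signal; cells get compound, then TGF-beta (500 pg/mL final), 18 h at 37 degrees C; %Activity versus -TGF-beta and +DMSO controls.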
HepG2 viability: counter-screen for TGF-b inhibitors: cytotoxicity in HepG2 cells; AID 588856; Potency, µM (highest dose often 46.1 µM), hits mostly cytotoxic; hit rate 0.76% among 410,000; HepG2 CAGA-GFP viability, ATP luminescence, 18 h
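HepG2 CAGA-GFP cells (1000/well, DMEM with 1% FBS) received compound, then TGF-beta at 500 pg/mL final, and were incubated 18 hours at 37 degrees C. Viability was read by CellTiter-Glo luminescence. Media-only wells were set as complete cell-killing and DMSO as no toxicity.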
S2 tox: cell viability loss in ATXN counter-screen. Potency, µM (series often up to 56.7 µM), hits mostly cytotoxic. hit rate 0.49% among 400,000. S2 cells (HEK-293 line with an ATXN2-luciferase reporter) viability, CellTiter-Fluor protease fluorescence, 24 h; note: nearly all actives have a fitted effect of over 40% in size
Numbers stand for hits; . = inactive; ? = inconclusive; / = not tested or not shown; ! = a repeat was not active; [ ] = remark or other dose. Unless noted, calls come from the whole dose curve; as a rule, active = well fitted curve in the direction sought with a large enough effect; inconclusive = small, poorly fitted or top-dose-only effect, or another doubt; inactive = no such curve, though single readings can be large; an effect the other way counts as inactive or inconclusive.

SMILES	Six1-Eya2 blk	ATXN2 expr inh	CtBP-E1A blk	TGFb SMAD3 inh	HepG2 viability	S2 tox
Cc1ccc(C(=O)Nc2ccc3c(c2)OCCO3)c(C)c1	.	5µM	.	.	.	.
Cc1ccc(S(=O)(=O)N2CCCCC2)cc1NC(=O)Cn1ccsc1=N	.	.	.	.	.	.
COc1ccc2c(c1)c(CC(=O)OC/C=C(\C)CC/C=C(\C)CCC=C(C)C)c(C)n2C(=O)c1ccc(Cl)cc1	/	?	/	/	/	.
COc1ccc(CNCCC(c2ccccc2)c2ccc3c(c2)OCO3)cc1 (stereo not drawn)	.	25.1µM!	.	22.4µM	.	22.4µM
COCCNC(=O)/C(C#N)=C/C=C/c1ccccc1[N+](=O)[O-]	.	?	.	20µM	.	?
O=C(Nc1ccccc1C(=O)OCc1cc(=O)n2ccsc2n1)c1cccc(F)c1	/	/	/	.	.	/
Cc1occc1C(=O)N/N=C/C(Br)=C/c1ccccc1	.	.[11.3 µM]	?	.	.	.
CC(Nc1nc(N2CCCCC2)nc2ccccc12)c1ccccc1 (stereo not drawn)	.	/	.	?	13µM	/
CC(C)C1Cc2[nH]c(=S)[nH]c(=O)c2C(c2ccc(Cl)cc2)O1 (stereo not drawn)	.	.	.	.	.	.
C[C@H](CO)N1C[C@H](C)[C@@H](CN(C)Cc2ccccc2)Oc2c(NC(=O)Cc3ccccc3)cccc2C1=O	.	?	.	?	.	?
CCOc1ccc(NC(=O)c2nc(S(=O)(=O)Cc3ccc(C)cc3)ncc2Cl)cc1	/	/	/	?	13µM	/
Nc1nc(=S)[nH]c2n[nH]nc12	/	/	/	.	.	/
CS(=O)(=O)c1ncc(Cl)c(C(=O)N(Cc2ccc(Cl)cc2)Cc2ccco2)n1	/	5.62µM	/	5.01µM	3.16µM	/
CC(=O)c1ccccc1-c1csc2ncnc(Sc3nnnn3C)c12	/	?	/	?	.	?
O=C1C(=O)c2c(ccc3ccccc23)-c2ccccc21	.	3.16µM	.	?	.	5.01µM
Cc1ccc(C(=O)Nc2cccc(C(F)(F)F)c2)cc1Nc1cncnc1	.	?	.	?	.	?
COc1cc2c(cc1OC)CN(CCc1ccc(NC(=O)c3cc(OC)c(OC)cc3NC(=O)c3cnc4ccccc4c3)cc1)CC2	/	.	/	/	/	/
CCCc1nc(C)c2c(=O)[nH]c(-c3cc(S(=O)(=O)N4CCN(CC)CC4)ccc3OCC)nn12	.	19.3µM!	.	.	.	.
CCc1ccc(S(=O)(=O)Nc2ccc(O)c3ccccc23)cc1	.	/	/	?	.	.
Cc1ccc(-c2nnc(Nc3cccc(O)c3)c3ccccc23)cc1S(=O)(=O)N1CCN(C)CC1	/	.	/	.	.	?
Cc1ccc(CNC(=O)C(C)n2c(=O)cc(-c3ccccc3)c3c(C)nn(C)c32)cc1 (stereo not drawn)	/	.	/	.	.	?
Nc1ncc(S(=O)(=O)NCc2ccccc2)cn1	/	/	/	.	.	/
O=C(Cc1ccc(Cl)cc1)Oc1cccc2cccnc12	-90.7	.	-83.4	?	.	.
Cc1ccc2nc(/C(C#N)=C/c3ccc(-c4ccccc4C(=O)O)o3)[nH]c2c1	?	/	/	.	.	/
CCOC(=O)c1ccc(-c2ccc(/C=C(\C#N)c3nc4ccc(C)cc4[nH]3)o2)cc1	/	/	/	/	3.16µM	/
CCOC(=O)C1=CC[C@@H](c2ccccc2)N(S(=O)(=O)c2ccc(C)cc2)[C@H]1C	.	.	.	?	22.4µM	.
Cc1cccc(COC[C@H](CC(C)C)N2CCN(C(=O)c3ccc(C(F)(F)F)cc3)CCC2=O)c1	.	?	.	/	/	/
COC(=O)[C@@H]1CCCN1C(=O)c1cc(NC(=O)C2CCC2)c2c(c1)nc(-c1ccncc1)n2C	/	/	/	/	/	.
